Anthrax LF inh2 = blocks Bacillus anthracis lethal factor protease | AID 588501 | P15917 | inhibition, % at 10 µM | multiplex microsphere protease cleavage assay, LF | 360,000 tested, 0.12% active
Target sequence (P15917 whole entry, looked up): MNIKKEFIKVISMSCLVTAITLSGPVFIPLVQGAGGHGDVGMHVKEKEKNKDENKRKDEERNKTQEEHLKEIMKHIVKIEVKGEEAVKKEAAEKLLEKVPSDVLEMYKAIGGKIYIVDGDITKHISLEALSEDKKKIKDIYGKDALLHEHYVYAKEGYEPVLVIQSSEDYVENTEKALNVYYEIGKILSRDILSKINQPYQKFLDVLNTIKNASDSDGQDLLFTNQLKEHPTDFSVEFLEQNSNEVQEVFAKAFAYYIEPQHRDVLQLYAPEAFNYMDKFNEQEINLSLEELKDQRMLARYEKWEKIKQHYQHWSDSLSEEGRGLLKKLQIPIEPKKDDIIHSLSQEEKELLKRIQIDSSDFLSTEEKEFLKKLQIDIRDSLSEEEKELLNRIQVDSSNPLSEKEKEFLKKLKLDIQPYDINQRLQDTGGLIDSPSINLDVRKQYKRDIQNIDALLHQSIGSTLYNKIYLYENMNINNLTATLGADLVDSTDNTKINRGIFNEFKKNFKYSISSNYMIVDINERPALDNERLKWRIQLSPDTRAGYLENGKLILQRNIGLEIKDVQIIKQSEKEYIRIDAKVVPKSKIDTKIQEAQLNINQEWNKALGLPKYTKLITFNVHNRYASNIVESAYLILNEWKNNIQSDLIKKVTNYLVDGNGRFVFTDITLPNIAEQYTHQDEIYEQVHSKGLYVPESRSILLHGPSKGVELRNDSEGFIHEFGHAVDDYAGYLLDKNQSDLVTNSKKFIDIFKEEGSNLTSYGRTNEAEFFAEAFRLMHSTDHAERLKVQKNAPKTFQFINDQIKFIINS
BoNT-F LC inh = BoNT F light chain protease inhibition; Multiplex microsphere protease cleavage assay, flow cytometry; inhibition, % at 10 µM; 360,000 tested, 0.22% active; in the data active means inhibition above about 35%, passing the limit was not always enough; inconclusive means no clear call, values can overlap the other calls
Autofluor counter = compound fluorescence in toxin protease inhibitor counterscreen | compound autofluorescence counterscreen, microsphere flow cytometry; stronger effect = higher value | fluorescence intensity (no concentration beside the values) | 360,000 tested, 3.1% active; in the data active means fluorescence intensity above about 16000; inconclusive means no clear call, values can overlap the other calls
BoNT-A LC inh2 = inhibitors of Botulinum neurotoxin A light chain protease; multiplex microsphere protease substrate cleavage, flow cytometry; inhibition, % at 10 µM; 360,000 tested, 0.17% active; AID 588499
Large screens that a line does not name were inactive. Compounds with a hit are over-represented: about 3.5% of the library has one in this group of screens. Unless noted, no stated cut-off is given here; in the data, active means inhibition above about 30%; inconclusive means no clear call, values can overlap the other calls; inactive means below that.

O=C(Nc1cnccn1)c1ccncc1	Autofluor counter 24053
O=C(CSc1nnc(-c2ccncc2)o1)Nc1ccccc1C(F)(F)F	none
O=C(O)C1OC1(c1ccccc1Cl)c1ccccc1Cl (configuration not stated)	none
COc1ccc(CCN(C)Cc2c(F)cccc2F)cc1OC	Autofluor counter 23473, BoNT-A LC inh2 inconclusive
CC(=O)Nc1cccc(-n2nnc(SCC(=O)Nc3ccc(F)c(Cl)c3)n2)c1	Autofluor counter 16932
CCC(C)N(CC(=O)NCc1ccc(OC)cc1)C(=O)c1csnn1 (configuration not stated)	Autofluor counter 16830, BoNT-A LC inh2 inconclusive
COc1ccccc1NS(=O)(=O)c1cccc(C(=O)N2CCN(C(=O)c3ccco3)CC2)c1	none
Cc1ccc(Nc2nc(C)c(CCC(C)C)c(=O)[nH]2)cc1	none
COc1ccc(CN(CCC#N)C(=S)NC(=O)c2ccccc2)cc1	none
Cc1ccc(NC(=O)c2ccc(OC(F)F)cc2)cc1S(=O)(=O)N(C)C	none
O=S1(=O)CC(N2CCN(CC3CC3)CC2)CN1CCc1ccccc1 (configuration not stated)	none
CC1CC(CC(C)C(=O)Nc2nncs2)C(=O)O1 (configuration not stated)	Autofluor counter 22855, BoNT-A LC inh2 inconclusive
Cc1nc([N+](=O)[O-])cn1CC(=O)c1ccc(OC(F)(F)F)cc1	none
COc1ccc(OCCCC(=O)OCC(=O)Nc2ncc(Cl)cc2Cl)cc1	none
Cc1cc2n(n1)C(c1ccc(N(C)C)cc1)Nc1ccccc1-2 (configuration not stated)	Autofluor counter 20611
CSc1ccc(S(=O)(=O)NCc2ccc(C)cc2)cc1	Autofluor counter 23510
O=C(C[C@@H]1C/C=C/CC[C@H](Cc2ccc(F)cc2)C(=O)OCCNC1=O)N[C@H](CO)Cc1ccccc1	none
Cc1ccc(NC(=O)Nc2nnc(-c3ccncc3)s2)cc1C	none
Cc1cccc(C(=O)Nc2cc(OCc3cccc(F)c3)c(Cl)cc2Cl)c1	Autofluor counter 19656, BoNT-A LC inh2 inconclusive
COc1ccc(C(CNC(=O)c2cccc(S(=O)(=O)N(C)c3ccccc3)c2)N2CCCC2)cc1 (configuration not stated)	Autofluor counter 59722
COC(=O)[C@]1(C)N[C@H](CN(C)C(C)=O)[C@@H]2C(=O)N(Cc3ccccc3)C(=O)[C@@H]21	none
COc1ccccc1-c1nnc(SCc2nc3ccccc3[nH]2)n1C	none
COc1ccc(NS(=O)(=O)c2cc(NC(=O)c3ccc(=O)[nH]c3)ccc2N2CCCC2)cc1	none
CCC1C(=O)N(c2nc(C)cc(C)n2)N=C1C (configuration not stated)	Autofluor counter 19066
CC(=O)Nc1cc(-c2cccc(C(=O)NCCO)c2)cn2c(-c3ccc(F)c(Cl)c3)cnc12	none
O=C(CCC(=O)Nc1ccccc1)NNC(=O)c1cccs1	Autofluor counter 21744
COC(=O)c1ccccc1C(=O)N(c1ccccc1)c1ccccc1	BoNT-F LC inh inconclusive, Autofluor counter inconclusive
COCCNC(=O)CN(C(=O)CCC(=O)Nc1ccccn1)c1cc(C)ccc1C	BoNT-F LC inh inconclusive
Cc1cccc(-c2n[nH]c(=S)n2Cc2ccccc2)c1	none
CCCc1nnc(NS(=O)(=O)c2ccc(C)cc2)o1	none
CN1CCN(C(=O)C(=O)c2cn(CC(=O)N3CCCCCC3)c3ccccc23)CC1	Anthrax LF inh2 36
COc1ccc(-c2cc(-c3cc(F)ccc3O)[nH]n2)cc1OC	Autofluor counter 22604, BoNT-A LC inh2 inconclusive
Cc1cccc(Sc2c([N+](=O)[O-])ncn2C)c1	Autofluor counter 23323
COc1ccc(-n2nc(C(=O)NCC(=O)N3CC(C)CC(C)C3)c3ccccc3c2=O)cc1OC (configuration not stated)	none
CCOc1ccc(NC(=O)[C@@H]2CCC(=O)N2C2OC(=O)c3ccccc32)cc1 (some centres not stated)	none
COc1cccc(N2CN(CCc3ccccc3)CNC2=S)c1	Anthrax LF inh2 inconclusive, BoNT-F LC inh 49.5
CCOc1ccc(OCC(=O)OC(C)C(=O)NC2CCCC2)cc1 (configuration not stated)	none
COc1ccc(C(C)NC(=O)c2ccoc2C)cc1OC (configuration not stated)	Autofluor counter 24236
Cc1cc(CC(C)C)n(-c2nc3ccccc3c(=O)n2OCC(=O)N(C)C)n1	none
O=C(OCc1nc2ccccc2[nH]1)C12CC3CC(CC(C3)C1)C2	Autofluor counter 17109
COc1ccc(C(=O)NCc2ccncc2)cc1OC	none
Cn1cnnc1SCC(=O)Nc1ccc(N2CCCCC2)cc1	none
CC1(C)Cc2c(c(N3CCOCC3)nc3sc4c(NCc5ccccc5)nnnc4c23)CS1	Autofluor counter 23609
O=C(CCn1c(=S)oc2ccccc21)NC1CCCCCC1	none
O=C(Nc1ccccc1)c1ccc(S(=O)(=O)N(CCO)CCO)cc1	none
COc1ccc(/C=C2\SC(=S)N(CCCC(=O)Nc3ccccn3)C2=O)cc1OC	BoNT-A LC inh2 39
CCN(Cc1ccc(OC)c(F)c1)C(=O)/C=C/c1ccc(S(=O)(=O)N2CCOCC2)cc1	none
CCC(=O)Nc1cc(SCCO)cc([N+](=O)[O-])c1	Autofluor counter 16916
Cc1ccc(-c2ccc(C(=O)NCCCNC(=O)c3cnccn3)o2)cc1Cl	none
O=C(CSc1nc2ccccc2c(=O)n1Cc1ccco1)NCc1ccco1	none
O=C(COc1ccccc1[N+](=O)[O-])NCCCN1CCCC1=O	none
CCCN1C(=O)/C(=C2\SC(N3CCCCC3)=NC2=O)c2ccccc21	BoNT-F LC inh inconclusive
O=S(=O)(c1ccc(Br)s1)N1CCN(c2ncccn2)CC1	Autofluor counter 22792
COc1cc(OC)cc(-c2nnc(SCc3cccc(C(=O)O)c3)o2)c1	Autofluor counter 22846
Cc1nc2ccc(C(=O)OCC(=O)N(C)c3ccccc3)cc2nc1C	none
COc1cccc(C2=CC(c3ccc(N(C)C)cc3)n3nnnc3N2)c1 (configuration not stated)	Autofluor counter 16376
COc1ccc(C(=S)N2CCOCC2)cc1OS(=O)(=O)c1ccc(Br)cc1	none
Cc1ccc(C2(CC(=O)O)CCOC(C)(C)C2)cc1 (configuration not stated)	Autofluor counter 19797, BoNT-A LC inh2 inconclusive
Cc1ccc(NC(=O)c2ccccn2)c(Br)c1	none
CCC(=O)N(CC)c1nc(-c2ccc(OC)cc2)cs1	Autofluor counter 23376
O=c1[nH]c2cc3c(cc2cc1C(c1nnnn1C1CCCCC1)N1CCSCC1)OCCO3 (configuration not stated)	Autofluor counter 22680
CS(=O)(=O)c1ccc(Cl)c(NC(=O)CSc2nnc3n2CCCCC3)c1	none
N#C/C(=C\c1c(Cl)cccc1Cl)c1nc2ccccc2o1	BoNT-F LC inh 49
COc1ccc(NC(=O)CSC2CCCCC2)cc1	Autofluor counter 21701
COc1ccc(N2CCN(C(=O)c3ccc(S(=O)(=O)N4CCOCC4)cc3)CC2)cc1	Autofluor counter 22765
COc1ccc(C(CNC(=O)c2ccccc2C)N2CCCC2)cc1 (configuration not stated)	none
COc1ccc(N(CC(=O)Nc2cccc(C)c2C)S(=O)(=O)c2c(C)n[nH]c2C)cc1	Autofluor counter 20057, BoNT-A LC inh2 inconclusive
Cc1cccc(-n2c(=O)c(C#N)cc3c(=O)n4ccccc4nc32)c1	Autofluor counter 20190, BoNT-A LC inh2 inconclusive
O=S(=O)(c1ccccc1)N1CCN(c2ncccn2)CC1	Autofluor counter 22296
